Laboratory results: PubChem BioAssay (NCI)
Compounds without any hit were thinned out: in the full panel of roughly 83,000, 20% have a hit.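 Cells were grown in 96-well plates and exposed to the test compound at a single concentration for 48 hours; results are reported as percent growth, with values below 10 considered active.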 A number with no mark means an inactive call. Active and inactive are the calls of the source.

Columns and labels:
Assay in all cases: NCI-60 one-dose screen, 48 h (100 = growth as untreated, 0 = no growth, -100 = all killed)
Conditions in all cases: 10 µM unless noted
[1] = tested on: NCI-H23 lung
[2] = tested on: NCI-H226 lung
[3] = tested on: HOP-62 NSCLC
[4] = tested on: NCI-H460 lung
[5] = tested on: HOP-92 NSCLC
[6] = tested on: NCI-H522 lung
[7] = tested on: A549/ATCC NSCLC
[8] = tested on: 786-0 renal
[9] = tested on: COLO 205 colon
[10] = tested on: NCI-H322M lung

Compound	growth [1]	growth [2]	growth [3]	growth [4]	growth [5]	growth [6]	growth [7]	growth [8]	growth [9]	growth [10] [%]
CC(C)CC(NC(=O)CN(Cc1ccccc1)S(C)(=O)=O)C(=O)O (stereo unspecified)	93.1%	104%	96%	98.7%	-0.442% (active)	103%	96.5%	93.6%	112%	–
CCc1ccccc1-n1c(N)c(C#N)c(-c2ccc(N(C)C)cc2)c(C#N)c1=O	96.2%	98.6%	106%	96.4%	68.3%	93.7%	98.9%	93.9%	114%	–
C=CCn1c(C)nc2cc(Nc3nc(Cl)nc4ccccc34)ccc21	97.9%	90.1%	108%	99.2%	91.9%	97.4%	81.4%	87.8%	126%	–
O=C(Cc1ccc(F)c(F)c1)Nc1cc(C2(C(F)(F)F)CC2)nn1Cc1ccccc1	-9.81% (active)	8.26% (active)	-0.0766% (active)	0.876% (active)	-17.7% (active)	-24.6% (active)	9.17% (active)	12.1%	-86.7% (active)	–
CC(C)(C)OC(=O)Nc1ccc2c(c1)C(NC(=O)Nc1cccc(C#N)c1)CC(C)(C)O2 (stereo unspecified)	41%	48.4%	45.8%	25.9%	39.1%	33.7%	40%	50.8%	53.7%	–
CSc1n(Cc2ccc3ccccc3c2)c(C)c[n+]1Cc1ccc2ccccc2c1	-50.8% (active)	-37% (active)	4.62% (active)	-0.332% (active)	-44.4% (active)	-26.9% (active)	16.5%	8.97% (active)	-54.3% (active)	–
O=C(c1ccc(Nc2nccc(NCCCCNc3ccnc4cc(Cl)ccc34)n2)cc1)N1CCCCC1	45.3%	91.3%	69.7%	12.9%	59.2%	33.2%	25.8%	0.767% (active)	-58.6% (active)	–
CC(C)(C)C(CCc1ccc(Cl)cc1)N1CCN(C2CCCCC2)CC1 (stereo unspecified)	47.5%	78.5%	47.5%	25.2%	–	41%	24.9%	42.4%	33.7%	82.8
COC(=O)/C=C1\S/C(=N\NS(=O)(=O)c2ccc(C)cc2)N(c2ccccc2)C1=O	102%	97.8%	99.4%	104%	91.4%	91.9%	98.6%	108%	121%	–
